# Source: PubChem BioAssay
# Compounds with a hit are over-represented: about 3.6% of the library has one in this group of screens.
# APOBEC3A inh = blocks human APOBEC3A ssDNA deamination | 330,000 tested, 0.41% active | inhibition, % at 20 µM | P31941 | recombinant A3A, FAM/TAMRA ssDNA deamination fluorescence;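 active = at least 40% inhibition at 20 µM here, with at most 30% in a related deaminase screen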;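 note: plate controls were A3A with DMSO for no effect and wells lacking A3A enzyme for full effect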
# Target sequence (P31941 whole entry, looked up): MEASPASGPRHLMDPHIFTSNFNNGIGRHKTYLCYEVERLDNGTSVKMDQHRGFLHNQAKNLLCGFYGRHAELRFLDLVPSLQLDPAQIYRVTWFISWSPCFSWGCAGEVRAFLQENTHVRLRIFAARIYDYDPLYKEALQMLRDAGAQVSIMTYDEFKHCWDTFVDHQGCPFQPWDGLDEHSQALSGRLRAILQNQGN
# PHOSPHO1 block = PHOSPHO1 (human) inhibition; recombinant PHOSPHO1, absorbance phosphatase assay; inhibition, % at 13.3 µM; 290,000 tested, 1.1% active; AID 1565; in the data active = inhibition above about 60%
# esBAF inh = blocks esBAF chromatin remodeling in mouse ES cells; Bmi1-luciferase knock-in reporter, 24 h; 100% = twice the neutral-well signal; reporter increase, % at 12.5 µM; 350,000 tested, 2% active; in the data active = activation above about 40%;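 note: 0% = median of the plate's neutral control wells and 100% = double that signal; a rise in the Bmi1 reporter signal indicates esBAF inhibition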
# APOBEC3G inh = APOBEC3G (human) deaminase inhibition | AID 493012 | inhibition, % at 20 µM | recombinant A3G, ssDNA deamination FAM/TAMRA fluorescence | 330,000 tested, 0.28% active | Q9HC16;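 active = inhibition of at least 40% at 20 µM, with no more than 30% in the related APOBEC3A deaminase screen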;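 note: plate controls were DMSO wells with A3G for no effect and wells lacking A3G enzyme for full effect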
# Wnt act = activates Wnt/beta-catenin signaling in a reporter cell assay | activator, plate reader | 300,000 tested, 1.2% active | activation, % at 9.35 µM; in the data active = activation above about 30%, passing the limit was not always enough;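 note: 0% = neutral control wells and 100% = positive control wells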
# MITF TRPM1 HTS = MITF TRPM1 promoter activation in melanoma cells | 300,000 tested, 0.75% active | activation, % at 12.5 µM | SK-MEL-5 TRPM1-promoter luciferase, 24 h; % of positive control, neutral wells = 0 | AID 588334;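 active = mean activation of at least 80% with every replicate also reaching 80%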;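 note: 0% = neutral control wells and 100% = parthenolide positive control wells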
# A3G conf = APOBEC3G (human) deaminase inhibition, confirmed; inhibition, % at 20 µM; shares compounds with APOBEC3G inh; 890 tested, 72% active; recombinant A3G ssDNA deaminase, UDG/FAM-TAMRA fluorescence;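 active = inhibition reaching a set limit in any replicate at 20 µM, the limit being 80% of the first screen's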
# UDG A3G counter = E. coli UDG inhibition in APOBEC3G counter-screen; inhibition, % at 20 µM; UDG counterscreen, FAM/TAMRA oligo fluorescence; 710 tested, under 10 active; shares compounds with APOBEC3G inh;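 active = compounds giving 40% or more inhibition at 20 µM in any one of the three replicates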;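 note: plate controls were DMSO wells with UDG and oligo for no effect and DMSO wells lacking both for full effect; inhibitors lower the FAM signal released by uracil excision and alkaline cleavage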
# Target sequence (P12295 whole entry, looked up): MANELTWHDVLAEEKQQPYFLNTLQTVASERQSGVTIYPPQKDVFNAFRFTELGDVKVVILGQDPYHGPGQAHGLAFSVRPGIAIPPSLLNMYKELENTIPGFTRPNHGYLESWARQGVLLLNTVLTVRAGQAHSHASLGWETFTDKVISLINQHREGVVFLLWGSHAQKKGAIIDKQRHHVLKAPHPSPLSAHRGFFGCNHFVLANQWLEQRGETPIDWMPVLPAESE
# An asterisk follows results filed as active; ? = inconclusive; . = no result given.
SMILES,APOBEC3A inh,PHOSPHO1 block,esBAF inh,APOBEC3G inh,Wnt act,MITF TRPM1 HTS,A3G conf,UDG A3G counter
Oc1ccc(/C=N/n2c(COc3ccccc3)n[nH]c2=S)cc1O,-8,19,.,43*,-1,15,77*,-2
c1ccc(OCc2nnc3sc(-c4cccs4)nn23)cc1,4,61*,7,67*,-3,.,34*,-36
Cc1cccc(-c2n[nH]c(=S)n2/N=C/c2ccco2)c1,-7,-1,-5,47*,-1,-11,79*,3
O=C(N/N=C/c1ccc(-c2cccc([N+](=O)[O-])c2)o1)c1cccs1,1,5,.,2,14,-10,.,.
Cc1ccc(-c2n[nH]c(=S)n2/N=C\c2ccco2)cc1,-3,24,.,42*,-3,-9,76*,6
COc1cc(-c2ccc3oc(-c4ccsc4)cc3c2)cc(OC)c1OC,3,.,11,21,-9,9,.,.
CCOCC(=O)Nc1nnc(COc2ccc(Cl)cc2)s1,2,95*,4,41*,1,.,20*,-3
Nc1ccc2nc(-c3cccc(-c4nc5ccc(N)cc5[nH]4)n3)[nH]c2c1,10,37,-2,44*,2,11,29*,1
CCOC(=O)c1nc2ccccc2c(=O)[nH]1,5,8,.,-2,18,30,.,.
CC(C)NC(=O)N1CCCCN2[C@H](C1)[C@@H](c1ccc(C#CC3CC3)cc1)[C@@H]2CO,.,.,-3,.,.,.,.,.
CCCc1cn(CC[C@H]2CC[C@H](NC(=O)Nc3ccccc3F)[C@H](CO)O2)nn1,.,.,0,.,.,.,.,.
C[C@H]1CN([C@@H](C)CO)C(=O)Cc2cc(NC(=O)CCN3CCOCC3)ccc2O[C@H]1CN(C)Cc1ccc2c(c1)OCO2,.,.,-4,.,.,.,.,.
Cc1ccc(S(=O)(=O)Nc2ccc3c(c2)C(=O)N([C@@H](C)CO)C[C@@H](C)[C@@H](CN(C)C)OCCCC[C@H](C)O3)cc1,.,.,0,.,.,.,.,.
COC(=O)c1cc(=O)nc2sc(-c3ccc(F)cc3)nn12,6,95*,-5,42*,.,10,34*,-3
Cc1ccc(O)c(N=Cc2cccs2)c1,-1,-7,.,-3,.,-10,.,.
COc1ccc2[nH]c(=O)c(CN(C(C)=O)c3cccc(C)c3)cc2c1,-3,-8,2,-5,-3,-10,.,.
CCCOc1ccc(C(=O)NNC(=S)NC(=O)CC)cc1,-1,38,-4,48*,.,.,6,-2
C[C@H](CO)N1C[C@H](C)[C@H](CN(C)S(=O)(=O)c2ccc(F)cc2)OCCCC[C@H](C)Oc2ccc(NC(=O)NC3CCCCC3)cc2C1=O,.,.,-4,.,.,.,.,.
O=C(NC(=S)Nc1ccc(F)cc1)c1ccc2c(c1)OCCO2,-1,8,.,-9,?,61,.,.
CCCCCCn1c(SCC(=O)OC)nc2c1c(=O)[nH]c(=O)n2C,0,83*,-3,45*,-1,.,68*,-4
C=CCn1c(-c2cccc(OC)c2)n[nH]c1=S,0,11,-6,51*,-2,-1,13,.
COc1cccc(C(=O)NCc2n[nH]c(=S)n2-c2cccc(C)c2)c1,0,87*,-1,47*,0,-5,61*,-3
COc1cccc(NC(=O)c2cccc(C(=O)Nc3cccc(OC)c3)c2)c1,-1,24,-1,-2,0,.,.,.
CCOC(=O)c1c(N)sn(-c2ccccc2C)c1=S,-21,96*,-2,57*,.,0,54*,0
O=[N+]([O-])c1c(Nc2ccccn2)cc(Cl)c2nonc12,2,18,.,45*,1,.,60*,.
COc1ccc(NC(=O)N(C)C[C@@H]2Oc3c(NC(=O)Nc4ccccc4)cccc3C(=O)N([C@@H](C)CO)C[C@H]2C)cc1,.,.,-1,.,.,.,.,.
C=CCn1c(-c2csc3ccccc23)n[nH]c1=S,7,102*,-6,43*,.,-18,31,.
